# From PubChem BioAssay (NCI)
# About 83,000 compounds went through this panel and 20% of them were active in at least one assay; those are over-represented in the sample as a whole.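 Testing used 96-well plates and a 48-hour single-concentration exposure. Example: -40 means 40% of the starting cells died.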 A number with no mark means an inactive call. The source made the active and inactive calls. Rule for the calls: active = growth percent below 10; inactive = the rest.
# System: SK-MEL-2 melanoma
# Assay: NCI-60 one-dose screen, 48 h (100 = growth as untreated, 0 = no growth, -100 = all killed)
# Details: 10 µM unless noted
row,SMILES,growth
1,CCN(CC)CCOc1nc2c3ccc(Cl)cc3nn2c2ccccc12,72.5%
2,C=C(c1ccc(C(=O)O)cn1)c1cc2c(cc1C)C(C)(C)CCC2(C)C,84%
3,CCn1cc(C(=O)NN=C2CCCCCC2)c(=O)c2ccc(C)nc21,105%
4,Cc1c2cc[nH]c(=O)c2c(C)c2c1[nH]c1ccc(OC(=O)c3ccccc3)cc12,23.7%
5,C#Cc1cccc(Nc2nc3ccc([N+](=O)[O-])cc3nc2Nc2cccc(C#C)c2)c1,-53.8% (active)
6,COc1cccc(C(=O)OCC(O)C(=O)NC23CC4CC(CC(C4)C2)C3)c1 (stereo not given),101%
7,COc1ccc2cc(Cn3cc[n+](Cc4ccc5ccccc5c4)c3)ccc2c1,-15.8% (active)
8,Cc1ccc(C(=O)c2ccc(CC(=O)N/N=C/c3ccc(O)cc3O)n2C)cc1,59.5%
9,O=C(Nc1ccccc1)c1sc(-c2ccccc2)cc1O,105%
10,COC(=O)c1ccc2c(c1)c1c(C)c3ccncc3c(C)c1n2C,13.9%
11,O=C(O)c1cccc(N/C=C/C(=O)c2cc3cc(Br)ccc3oc2=O)c1,119%
12,O=C(N/N=C/c1ccc([N+](=O)[O-])cc1)c1ccc2nc(-c3ccc(Cl)cc3)[nH]c2c1,66.7%
13,CCCCN1C(=O)/C(=c2\sc3n(c2=O)NC2C(N=3)N(CC)C(=O)N2CC)c2ccccc21 (stereo not given),59.1%
14,CNCc1cccc2c1OCCOCCN(C)C(=O)CN(C)S(=O)(=O)c1ccc(cc1)-c1cnc(N)c(n1)C(=O)N2,4.91% (active)
15,COc1ccccc1-n1c(-c2cc(O)ccc2C)cn2c3c(=O)[nH]c(=O)n(C)c3nc12,89.7%
16,COc1ccc(NC(=O)c2sc3nc(C)c(C(O)c4ccccc4)cc3c2N)cc1 (stereo not given),46.5%
17,COc1cc(C2C3=C(COC3=O)N(CCO)c3cc4c(cc32)OCCO4)cc(OC)c1OC (stereo not given),58.5%
18,C/C(=C(/c1ccc(Cl)cc1)c1ccc(OCCCN(C)C)cc1)c1ccc(Cl)cc1,98.5%
19,O=C(CSc1nc2ccc([N+](=O)[O-])cc2[nH]1)Nc1ccc(Br)cc1,42.2%
20,C[N+](C)(C/C=C/c1ccccc1)Cc1ccccc1,93.7%

row,SMILES,growth
1,C/C(=C(\c1ccc(OCCN2CCCCCC2)cc1)c1ccc(OC(=O)Cc2ccccc2)cc1)c1ccc(Cl)cc1,52.9%
2,COc1ccc2c(c1)c(-c1nonc1-c1c[nH]c3ccc(Br)cc13)cn2C,46.9%
3,CCCCCCCCn1ccc2cc(NC(=O)Cn3cc(CN4CCN(CC)CC4)nn3)ccc21,101%
4,C#CC#CC#CC#CC#CC#CC#CC#CC[C@H]1OC[C@@H](COC(=O)O[C@@H](C(=O)O[C@H]2C[C@@]3(O)[C@@H](OC(=O)c4ccccc4)[C@@H]4[C@]5(OC(C)=O)CO[C@@H]5C[C@H](O)[C@@]4(C)C(=O)[C@H](OC(C)=O)C(=C2C)C3(C)C)[C@@H](NC(=O)c2ccccc2)c2ccccc2)O1,76.2%
5,Cc1cc(C)cc(Nc2ccc([N+](=O)[O-])c(NCCN3CCOCC3)n2)c1,43.4%
6,CCN=C1C=CC(=C(c2ccc(N(C)C)cc2)c2ccc(N(C)C)cc2)c2ccccc21,-39.5% (active)
7,CCOC(=O)Cn1c(=O)c2c3ccccc3n(C)c2n2nnc(-c3ccccc3)c12,97.1%
8,COc1ccc2[nH]cc(-c3nc(-c4cn(C)c5ccncc45)cs3)c2c1,93%
9,COc1ccc2nc(SCC(=O)Nc3ccccc3C)[nH]c2c1,101%
10,CCCCNC1=C(OCC)C(=O)c2ccccc2C1=O,104%
11,COc1ccc(C2=Nc3c/c(=C\c4c(O)[nH]c5cc(Cl)ccc45)ccc3=N2)cc1,54.4%
12,Nc1ccc([N+](=O)[O-])cc1N=C/C=C/c1ccccc1,43.5%
13,c1ccc(CNc2ccc3nc(CCC4CCCCC4)[nH]c3c2)cc1,82.8%
14,COc1ccc2c(c1)c(-c1cc(-c3cn(C)c4ccc(OC)cc34)on1)cn2C,118%
15,C#CC#CC#CC#CC#CC#CC#CC#CC[C@H]1OC[C@H](COC(=O)O[C@@H](C(=O)O[C@H]2C[C@@]3(O)[C@@H](OC(=O)c4ccccc4)[C@@H]4[C@]5(OC(C)=O)CO[C@@H]5C[C@H](O)[C@@]4(C)C(=O)[C@H](OC(C)=O)C(=C2C)C3(C)C)[C@@H](NC(=O)c2ccccc2)c2ccccc2)O1,73.9%
16,Cc1ccc(-c2nc(C(Cl)Cl)nc3cc(C)nn23)cc1,65.5%
17,O=C(Nc1nc(C(=O)N2CCN(C(c3ccccc3)c3ccccc3)CC2)cs1)c1ccc(NC2CCCCC2)c([N+](=O)[O-])c1,104%
18,COc1cc(-c2nc3ccc(C)cc3[nH]2)ccc1OCC(=O)N=Nc1c(O)[nH]c2ccc(Cl)cc12,13%
19,C=C1C(=O)O[C@H]2[C@H]1CC/C(COC(=O)NCCCCCCCCNC(=O)OC/C1=C/CC[C@@]3(C)O[C@H]3[C@H]3OC(=O)C(=C)[C@@H]3CC1)=C\CC[C@@]1(C)O[C@@H]21,-57.5% (active)
20,Nc1c(C(=O)Nc2ccncc2)sc2nc3c(cc12)CCCCC3,93.7%
